Sampled rows, rich in hits. Any-hit rate of the full collection: about 12%.
TDP1 block = TDP1 (human) enzyme inhibition | Potency, µM (highest dose often 130 µM), inactives show at the top dose activity change, negative = inhibition, hits mostly inhibitors | actives 0.28% (n = 350,000) | recombinant TDP1, AlphaScreen DNA substrate cleavage | AID 485290; further: on the % scale 0 is the no-effect control and ±100 the full control effect; nearly all actives have a fitted effect of over 40% in size
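Signal: AlphaScreen proximity between streptavidin donor and anti-FITC acceptor beads on intact substrate. Reaction: Tdp1 1 nM, substrate 15 nM final, 5 min RT after 15 min compound preincubation.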
G9a block = blocks human histone lysine methyltransferase G9a | Q96KQ7 | G9a H3K9 monomethylation, AlphaScreen, 2 h | Potency, µM (top dose mostly 102 µM), for the others: at the highest dose activity, negative = inhibition, most hits filed as inhibitors | actives 8.8% (n = 350,000); further: on the % scale 0 is the no-effect control and ±100 the full control effect; nearly all actives have a fitted effect of over 75% in size
Target sequence (Q96KQ7 913-1193 limits assumed): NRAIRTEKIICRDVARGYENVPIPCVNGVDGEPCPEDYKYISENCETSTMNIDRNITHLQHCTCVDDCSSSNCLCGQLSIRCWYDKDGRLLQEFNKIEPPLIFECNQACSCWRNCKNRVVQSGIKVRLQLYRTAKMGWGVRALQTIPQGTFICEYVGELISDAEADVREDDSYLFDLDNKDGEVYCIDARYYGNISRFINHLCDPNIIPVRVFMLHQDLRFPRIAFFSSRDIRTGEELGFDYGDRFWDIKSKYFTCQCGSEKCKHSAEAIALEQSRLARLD
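Readings reflect AlphaScreen signal from monomethyl-H3K9 antibody detection. HMT at 20 nM; substrate b-H3K9 500 nM; cofactor SAM 20 uM; 2 h RT reaction; compounds tested as titrations in qHTS with 15 min preincubation.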
HP1b chromo inh = inhibitors of HP1-beta chromodomain binding to methylated histone tails; P83916; AlphaScreen HP1-beta / biotin-H3K9me3 peptide binding; Potency, µM (series often up to 114 µM), for the others: at the top dose activity change, negative = inhibition, most hits filed as inhibitors; actives 0.56% (n = 390,000); further: nearly all actives have a fitted effect of over 70% in size
Target sequence (P83916 whole entry, looked up): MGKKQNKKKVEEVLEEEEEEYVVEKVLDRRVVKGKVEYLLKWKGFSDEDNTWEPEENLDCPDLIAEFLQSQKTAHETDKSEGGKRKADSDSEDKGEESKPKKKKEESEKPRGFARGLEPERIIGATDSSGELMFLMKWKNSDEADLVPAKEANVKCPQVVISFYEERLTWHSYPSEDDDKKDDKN
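Compound inhibition of the preformed complex between 50 nM HP1-beta and 50 nM biotinylated H3K9me3 peptide was read by AlphaScreen. Buffer was PBS pH 7.4 with 0.01% Tween-20. Incubations ran 30 min at room temperature, with 10 ug/mL donor/acceptor beads.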
Sfp PPTase inh = blocks B. subtilis Sfp PPTase activity. Q9F4F7. Biochemical Sfp PPTase activity, qHTS. Potency, µM, for inactives: largest response in the series, negative = inhibition, most hits filed as inhibitors. actives 3.5% (n = 310,000). AID 1490;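 further: the enzyme is Sfp with the accession as filed and its product quenches rhodamine fluorescence; 0% = enzyme reaction without inhibitor and -100% = no enzyme wells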
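Compounds were incubated with enzyme (final 15 nM) for 15 min at room temperature before substrate addition started the reaction. Fluorescence at 525 nm excitation, 598 nm emission was recorded immediately and after 30 minutes.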
JMJD2A Tudor = JMJD2A Tudor domain (human) inhibition | O75164 | AlphaScreen JMJD2A-Tudor / H3K4me3 peptide binding | Potency, µM (series often up to 114 µM), without a hit: at the top dose activity change, negative = inhibition, hits mostly inhibitors | actives 4.4% (n = 390,000) | AID 504339; further: on the % scale 0 is the no-effect control and ±100 the full control effect; nearly all actives have a fitted effect of over 50% in size
BAZ2B block = inhibitors of human BAZ2B bromodomain; Q9UIF8; AlphaScreen BAZ2B-H3K14Ac peptide displacement; Potency, µM (highest dose often 114 µM), for inactives: at the highest dose activity change, negative = inhibition, hits mostly inhibitors; actives 4.4% (n = 360,000); AID 504333; further: on the % scale 0 is the no-effect control and ±100 the full control effect; nearly all actives have a fitted effect of over 60% in size
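Inhibition is scored as reduced AlphaScreen emission. The BAZ2B/b-H3(5-23)K14Ac complex (50 nM each) in PBS pH 7.4, 0.01% Tween-20 meets compound (up to 110 uM) for 30 min at RT before bead addition.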
* marks the source's active call; other numbers are inactive results; ? = inconclusive; . = no result shown; ! = a repeat was not active; [ ] = remark or other dose. The call rests on the fitted dose curve; in most records, active means well fitted curve in the direction sought with a large enough effect; inconclusive means small, poorly fitted or top-dose-only effect, or another doubt; inactive means no such curve, though single readings can be large; an effect the other way counts as inactive or inconclusive. Potency means the concentration at half of the fitted maximal effect.

SMILES	TDP1 block	G9a block	HP1b chromo inh	Sfp PPTase inh	JMJD2A Tudor	BAZ2B block
O=C(CCCc1nc2ccccc2s1)Nc1nccs1	6%	40µM*	23%	45µM*	-11%	-2%
Cc1ccc(OCC(=O)Nn2cnnc2)c(Br)c1	0%	-7%[59 µM]	33%	-10%	-15%	2%
CCOC(=O)c1[nH]c2c(c1Cc1ccccc1)C(=O)CC(c1ccc(Cl)cc1)C2 (stereo unspecified)	0%[12.3 µM]	-19%[59 µM]	21%	.	-20%	-14%
CC(C)(C)CN1CCNC(=O)C1CC(=O)N1CCN(c2ccccc2)CC1 (stereo unspecified)	6%	56µM*	28%	-28%	-22%	-20%
CCn1c(-c2ccco2)n[nH]c1=S	.	3.5µM*	-22%	-13%	-2%[11.4 µM]	3%
COCc1nc2ccccc2n1Cc1cccc(C)c1	5%	22%[59 µM]	52%	3%	-3%	-6%
COc1ccc(C2/C(=C(/O)c3ccc(S(=O)(=O)N4CCOCC4)cc3)C(=O)C(=O)N2CCN2CCOCC2)cc1 (stereo unspecified)	.	50µM*	-4%	9%	-11%	?
N[C@H](CS)C(=O)O	6%	-1%[59 µM]	.	32µM*	.	.
CC1(C)CC(=O)C(N=Nc2cc(S(=O)(=O)N3CCOCC3)ccc2Cl)=C(O)C1	?	50µM*	34%	-2%	2%	56µM*
O=C1C(c2[nH]c3ccc(S(=O)(=O)O)cc3c2O)=Nc2ccc(S(=O)(=O)O)cc21	?	18µM*	.	22µM*	.	.
O=C(N/N=C/c1ccc2c(c1)OCO2)c1ccccn1	1%	54%[59 µM]	18%	79µM*	-7%	-26%
CCOC(=O)C(=O)N1c2ccccc2C(N(C(=O)C(=O)OCC)c2ccccc2)CC1C (stereo unspecified)	3%	-3%	21%	-2%	-10%	-4%
Cc1ccc(C(=O)c2ccc([N+](=O)[O-])cc2)cc1	7%	?	-10%	3%	-35%	?
S=c1[nH]nc(C2CCCCC2)n1/N=C/c1ccccc1	.	20µM*	-8%	-11%	56µM*	-38%
O=C(O)c1ccc(-c2nc3ccccc3[nH]2)cc1	-1%	-16%[59 µM]	23%	-15%	-27%	-14%
CCN1C=C(Cc2ccccc2C)C2=C(C1)C(c1ccccc1C)C(C#N)=C(N)O2 (stereo unspecified)	12%	14µM*	?	-26%	56µM*	45µM*
C[C@H]1CN([C@@H](C)CO)C(=O)c2cc(NS(=O)(=O)c3ccc(Cl)cc3)ccc2O[C@@H]1CN(C)CC1CCCCC1	2%	.	5%	.	?	.
CC(C)(C)c1ccc(OCC(=O)OCCNC(=O)c2cccnc2)cc1	4%	50µM*	36%	7%	-23%	5%
CN(C(=O)CSc1ncccc1C(=O)O)c1ccccc1	0%	28%[12.7 µM]	25%	2%	-16%	1%
O=C(O)c1ccccc1NN=C1CCCCC1	10%	8.9µM*	7%	-12%	?	-9%
CCc1ccccc1NC(=S)N1CCN(c2ccccn2)CC1	6%	15%[59 µM]	20%	11%	-19%[57.1 µM]	-4%
COC(=O)NNC(=S)Nc1ccc(Br)cc1	3%	50µM*	69%	-11%	3%	-11%
O=c1cnnc(N/N=C/C2CC=CCC2)[nH]1 (stereo unspecified)	5%	56%	40%	45µM*	32µM*	8.9µM*
CCOC(=O)C1CCN(Cc2ccc(C(=O)OC)cc2)CC1	2%	?	-26%	-11%	5.6µM*	50µM*
COC(=O)c1sc(NC(=O)COc2ccccc2)nc1C	7%	-6%	29%	12%	-11%	-7%
SMILES	TDP1 block	G9a block	HP1b chromo inh	Sfp PPTase inh	JMJD2A Tudor	BAZ2B block
Cc1ccc(/C=C/C(=O)c2ccccc2)cc1	2%	1%[12.7 µM]	.	-4%	62%	67%
CC(=O)OCC(=O)[C@@]1(OC(C)=O)[C@H](C)C[C@H]2[C@@H]3C[C@H](F)C4=CC(=O)C=C[C@@]4(C)[C@]3(F)[C@H](O)C[C@@]21C	-2%[21 µM]	17%[21.5 µM]	.	22%	.	.
CCOC(=O)c1cccc(NC(=O)c2cc3cc4cc(OC)ccc4nc3s2)c1	-2%	?	-6%	.	?	-29%
CS(=O)(=O)N(Cc1ccco1)CC(O)Cn1c2ccccc2c2ccccc21 (stereo unspecified)	-1%	14µM*	-18%	7%	?	?
COC(=O)c1ccc(NC(=O)C2C3C=CC(C3)C2C(=O)O)cc1 (stereo unspecified)	.	8%	21%	-2%	0%	3%
Cc1cccc(NC(=S)NNc2cccc(Cl)c2)c1	-5%[0.0935 µM]	32µM*	10µM*	-17%	56µM*	10µM*
O=S(=O)(c1ccc2c(c1)OCCO2)N1CCN(S(=O)(=O)c2ccc(Cl)cc2F)CC1	.	.	.	.	-8%	.
CC(C)OP(=O)(c1ccc(N(C)C)cc1)C(O)c1ccc(N(C)C)cc1 (stereo unspecified)	.	16%[0.501 µM]	11%	10%	4.5µM*	-12%
Cc1ccc(N2C(=O)[C@@H]3[C@H](C2=O)C2c4ccccc4C=NN2[C@@H]3C(=O)c2ccc(Cl)cc2)cc1 (stereo partly specified)	3%	-23%[59 µM]	45%	2%	-12%	1%
Cc1cccc(C(=O)NNC(=O)C(=O)NC(C)(C)C)c1	-2%	28µM*	47%	-4%	?	?
CSc1ccccc1NC(=O)Nc1cccc2ccccc12	6%	79µM*	26%	10%	3%	18%
O=S(=O)(c1cccc(-c2n[nH]c(=S)n2-c2ccccc2Cl)c1)N1CCOCC1	3%	.	23%	.	22µM*	.
CCN(Cc1ccccc1)C(=O)c1[nH]c2ccc(OC)cc2c1C	.	0%	23%	2%	-12%	-14%
C=CCNC(=S)N/N=C/c1ccc(C)c([N+](=O)[O-])c1	5%	16%	11%	0%	-34%	-21%
C/C=C/c1ccc(OCCCNCC(C)O)c(OC)c1 (stereo unspecified)	2%	0%[12.7 µM]	25%	15%	-26%	-2%
Cc1ccccc1OC(=O)CSc1nnc(-c2ccc(F)cc2)o1	6%	-36%[59 µM]	66%	.	1%	-2%
S=c1[nH]nc(-c2ccccc2)n1/N=C/c1cccc(Cl)c1	.	.	10%	-30%	71µM*	-12%
CCn1c(SCC(=O)N/N=C(\C)c2ccncc2)nnc1-c1ccc(C)cc1	4%	50µM*	28%	13%	-17%	-1%
O=C(O)c1cc(=O)cc(C(=O)O)[nH]1	11%	1.7µM*!	44%	40µM*	-10%	-38%
COc1ccc(OCC(O)CN(CCO)CC(O)Cn2ccc3ccccc32)cc1 (stereo unspecified)	4%	10%[59 µM]	21%	1%	-22%	-4%
COc1cc2c(C=O)c3c4c(cc(OC)c(OC)c4c2cc1OC)CCN3C	11%[56.1 µM]	.	.	-19%	.	.
COC(=O)c1cc(NC(=O)CC2C(=O)OCCN2Cc2ccccc2)cc(C(=O)OC)c1 (stereo unspecified)	7%	-37%[59 µM]	23%	.	-13%	-18%

Source: PubChem BioAssay
